Screening data from PubChem BioAssay.
Sm TGR block: inhibitors of Schistosoma mansoni thioredoxin glutathione reductase. Q962Y6. purified TGR, DTNB reduction, TNB absorbance 405 nm. Potency, µM (top dose mostly 114 µM), inactives show at the highest dose activity change, negative = inhibition, actives largely listed as inhibitors. 360,000 compounds, 3% hits. AID 485364; also: potency is read from the fitted curve at half-maximal effect; nearly all actives have a fitted effect of over 60% in size
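TGR 20 nM + NADPH 100 uM (dispensed conc.), cpd preinc 15 min RT; start with NADPH (500 uM addition) then DTNB (15 mM addition). Kinetic TNB absorbance, 405 nm filter. Four-parameter Hill fit across titration.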
Tb PYK inh: inhibitors of Trypanosoma brucei pyruvate kinase | 410,000 compounds, 0.12% hits | Q57TT1 | TbPYK enzyme, Kinase-Glo Plus ATP luminescence, 45 min | Potency, µM (doses to about 76.8 µM), inactives show top-dose activity, negative = inhibition, usual class: inhibitors; also: potency is read from the fitted curve at half-maximal effect; nearly all actives have a fitted effect of over 50% in size
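Readout: single end-point luminescence (Kinase-Glo Plus, 10 min). Reaction conditions were TbPYK/substrate plus 130 uM ADP, 45 min at RT, pH 7.2 TEA buffer. No-enzyme wells served as controls, and data were normalized before concentration-response fitting.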
RE007 growth inh: less growth of the S. pombe RE007 Vpr strain. S. pombe RE007 Vpr strain, BacTiter-Glo ATP luminescence, 24 h. Potency, µM (doses to about 92.2 µM), for inactives: at the top dose activity change, negative = less growth, usual class: inhibitors. 360,000 compounds, 0.21% hits. AID 651644; active = well fitted falling curve with a large enough effect; inconclusive = small, poorly fitted or top-dose-only effect; inactive = no such curve, though single readings can be large or run the other way; also: potency is read from the fitted curve at half-maximal effect; nearly all actives have a fitted effect of over 50% in size
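Fission yeast strain RE007, carrying one chromosomally integrated HIV-1 vpr copy, was seeded at OD 0.01 in PMG+AL medium with 23 nL pinned compound. After 24 h at 30 °C and 99% humidity, viability was read by BacTiter-Glo luminescence.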
FMDV antiviral: foot and mouth disease virus antiviral activity; FMDV antiviral cell-based qHTS; Potency, µM (titrated, usually from 57.9 µM), for inactives: at the highest dose activity change, negative = inhibition, hits mostly inhibitors; 410,000 compounds, 1.2% hits; calls by dose curve; tested in HEK293T cells; also: read-out not given here; potency is read from the fitted curve at half-maximal effect; nearly all actives have a fitted effect of over 45% in size
HCMV antiviral: inhibitors of human cytomegalovirus. HFF cells, HCMV-luciferase reporter, 72 h; stronger effect = lower value. 410,000 compounds, 4.5% hits. activity change, negative = inhibition, % at 57.5 µM; in the data active = activity change below about -60%; inconclusive = no clear call, values can overlap the other calls; inactive = above about -39%
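Two-dose cell screen: HFF monolayers treated with compounds and infected with luciferase-expressing HCMV at 1 PFU/cell, 72 h at 37C, then lysed for luciferase measurement.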
FBPA Giardia inh: blocks Giardia fructose-bisphosphate aldolase activity | A8B2U2 | 290,000 compounds, 0.71% hits | purified Giardia FBPA | Potency, µM (doses to about 59.6 µM), without a hit: at the highest dose activity, negative = inhibition, hits mostly inhibitors; also: potency is read from the fitted curve at half-maximal effect; nearly all actives have a fitted effect of over 55% in size
Target sequence (A8B2U2 whole entry, looked up): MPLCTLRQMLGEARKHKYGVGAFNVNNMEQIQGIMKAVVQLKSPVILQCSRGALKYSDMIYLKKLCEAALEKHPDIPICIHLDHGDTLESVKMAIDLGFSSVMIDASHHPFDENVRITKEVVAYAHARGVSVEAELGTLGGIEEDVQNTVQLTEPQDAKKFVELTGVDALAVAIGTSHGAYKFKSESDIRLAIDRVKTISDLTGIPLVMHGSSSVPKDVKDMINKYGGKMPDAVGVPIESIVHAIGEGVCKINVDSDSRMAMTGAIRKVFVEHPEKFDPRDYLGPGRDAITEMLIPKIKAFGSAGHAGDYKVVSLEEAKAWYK
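Giardia FBPA (40 nM reagent) was preincubated 10 min at RT with compound (up to 57.5 uM final), then substrate plus GAPDH/TPI/NAD/arsenate coupling system with diaphorase/resazurin was added; resorufin fluorescence (525/598 nm) was read after 20 min.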
Numbers without * were called inactive; ? = inconclusive; / = not tested or not shown; + = active, no number; [ ] = another dose, or the depositor's remark. This is a sample that favours compounds with a hit; in the whole collection about 7.7% have one here. Unless noted, calls follow the shape of the dose curve; as a rule, active = well fitted curve in the direction sought with a large enough effect; inconclusive = small, poorly fitted or top-dose-only effect, or another doubt; inactive = no such curve, though single readings can be large; an effect the other way counts as inactive or inconclusive. % is scaled to controls: 0 for no effect and ±100 for the full control effect.

SMILES	Sm TGR block	Tb PYK inh	RE007 growth inh	FMDV antiviral	HCMV antiviral	FBPA Giardia inh
Cc1ccc(NC(=O)c2ccc3c(c2)OCO3)cc1S(=O)(=O)N1CCOCC1	1.3%	0.0%	-1.1%	-3.9%	-25.3	/
CCCCOC(=O)c1ccc(-n2nnc3c(sc4nc(C)cc(C)c43)c2=O)cc1	23.7%	-1.8%	/	20.2%	84.5	/
COCCn1c(SCC(=O)c2c(C)[nH]c3ccccc23)nc2cc(C(=O)NC(C)C)ccc2c1=O	35.5µM*	-7.9%	/	-14.9%	17.8	/
COc1ccc(NC(=O)c2ccco2)cc1N	-5.2%	-14.3%	-2.8%	25.0%	72.5	39.8µM*
c1ccc2c(c1)CC(N1CCN(c3cccc4c3OCCO4)CC1)C2	/	/	/	/	/	7.1%
COc1ccc(C(=O)N2CCN(Cc3ccccc3)CC2)cc1[N+](=O)[O-]	-1.2%	-5.7%	3.9%	-26.2%	-33.7	-1.7%
CC(=O)c1sc(N/N=C/c2cccc(O)c2)nc1C	-17.7%	-3.2%	3.7%	26.4%	172.7	-11.6%
COc1ccc(C(=O)C[n+]2ccccc2C)cc1	1.6%	?	-14.7%	4.8%	-37.5	3.3%
COc1cc(CN2CCc3ccccc3C2)ccc1O	20µM*	-6.3%	-1.8%	31.6µM*	-99.6*	?
CCOc1ccc(-n2c(C)c3c(C)nnc(C)c3c2C)cc1	/	-2.4%	-18.1%	?	-62.2*	/
O=S(=O)(c1ccc2c(c1)C(=NO)c1cc(S(=O)(=O)N3CCCCC3)ccc1-2)N1CCCCC1	13.6%	-0.6%	11.2%	?	-101.7*	0.2%
COC(=O)C1(Cc2cc(-c3ccc([N+](=O)[O-])cc3)no2)CCN(C(=O)OC(C)(C)C)CC1	20µM*	-0.5%	-0.6%	0.0%	-20.0	/
CN1CCN(c2ncc3c(n2)CCN(Cc2ccccc2Cl)C3)CC1	-5.7%	3.4%	/	-3.8%	-9.4	/
O=C(CCN1CCN(c2ccccc2)CC1)N/N=C/c1ccc([N+](=O)[O-])o1	31.6µM*	-1.3%	-11.9%	-21.8%	-17.9	-18.3%
COc1ccc(C2c3[nH]c4ccccc4c3C[C@H]3C(=O)N(c4ccccc4C(=O)NCCN4CCOCC4)C(=O)N23)cc1 (stereo partly specified)	-14.1%	0.3%	-8.9%	1.4%	13.6	?
CCC(C)NS(=O)(=O)c1ccc(NC(=O)C2CCN(C(=O)c3ccco3)CC2)cc1 (stereo unspecified)	-6.6%	-3.2%	32.5%	-3.7%	12.8	5.0%
Cc1cc(NC(=O)CN2C(=O)CC(c3ccco3)Sc3ccccc32)no1 (stereo unspecified)	15.8µM*	-3.3%	-1.7%	-2.4%	/	-25.6%
O=C(CCCN1C(=O)/C(=C/c2cccs2)SC1=S)Nc1ccccn1	11.3%	-11.8%	-13.3%	0.0%	-97.6*	4.4%
CCCCN1CC(COCc2ccccc2)Oc2cccc(NCc3cc(OC)c(OC)c(OC)c3)c2S1(=O)=O (stereo unspecified)	/	/	/	/	-15.1	/
Cc1sc2c(c1C)CN(CCN1CCOCC1)CN2C(=O)c1ccccc1	79.4µM*	-6.8%	-14.3%	22.1%	102.6	1.0%
Cn1cc([N+](=O)[O-])c(C(=O)Nc2ccc(-c3nc4ccccc4[nH]3)cc2)n1	-7.4%	1.6%	-23.8%	42.5%	-72.9*	2.8%
COC(=O)c1c(NC(=O)c2ccco2)sc2c1CCN(C(C)C)C2	-32.6%	-4.8%	-0.1%	?	6.4	-27.7%
CCc1c(-c2ccccc2)nc2sc3c(c2c1N)CCCC3	10.4%	1.5%	-7.4%	-49.6%	-92.0*	-11.3%
CCOC(=O)c1c(C)[nH]c(C)c1S(=O)(=O)NCC(=O)Nc1ccc(CC)cc1	4.1%	0.0%	/	6.9%	-9.8	/
COc1ccc(CCN(C)Cc2cccc3ccccc23)cc1OC	12.9%	2.0%	-8.0%	-26.5%	52.5	?
SMILES	Sm TGR block	Tb PYK inh	RE007 growth inh	FMDV antiviral	HCMV antiviral	FBPA Giardia inh
O=C(C1CCC(CNc2nc(=S)[nH]c3ccccc23)CC1)N1CCN(c2ccccn2)CC1 (stereo unspecified)	7.1%	-3.9%	-11.8%	?	-107.4*	-1.2%
O=C(C(Br)=Cc1ccccc1)c1ccccc1	/	5.1%	?	25.1µM*	-83.2*	/
c1ccc(-c2nnc(-c3ccccc3)o2)cc1	1.5%	2.6%	?	24.5%	170.3	2.2%
Cc1ccc2ncc3c(-c4ccc(F)cc4)nn(CC(=O)Nc4ccccc4C)c3c2c1	4.6%	-2.2%	/	-2.8%	21.1	/
CCCC(=O)O[C@]1(C(=O)COC(C)=O)CC[C@H]2C3C[C@H](F)C4=CC(=O)C=CC4(C)[C@@]3(F)[C@@H](O)CC21C (stereo partly specified)	/	3.8%	/	/	/	/
Cc1ccc2c(CNCCc3ccc(Cl)cc3)c(C(=O)O)n(Cc3ccc(F)cc3)c2c1	-1.7%	-4.5%	/	-16.8%	-105.8*	/
COc1ccc(/C=N/Nc2nc(C)cc(-c3ccccc3)n2)cc1OC	-22.3%	-5.7%	-5.1%	-8.0%	-86.3*	-9.5%
Cc1ccc(C(=O)N2CCN(c3ccc(F)cc3)CC2)cc1S(=O)(=O)N1CCCCC1	2.2%	-5.7%	-2.9%	?	-84.1*	/
Cn1c(Sc2nc3ccccc3n2C)nc2ccccc21	3.4%	13.6%	25.8%	-13.2%	-95.1*	-0.6%
Cc1cc2oc(=O)cc(C)c2c2occ(-c3ccc(Cl)cc3)c12	2.0%	-7.5%	/	-9.7%	-7.8	/
C(=C\c1nc2ccccc2[nH]1)/c1ccccc1	9.2%	?	31.6µM*	15.8µM*	9.7	-22.5%
CNC1=CN=C(c2ccccc2)c2cc(Cl)ccc2N1	/	/	/	/	/	4.1%
Cc1ccc(-n2nc(C)c3c2OC(N)=C(C#N)C3c2ccc(C)o2)cc1 (stereo unspecified)	22.4µM*	-7.3%	6.6%	/	50.7	?
CS(=O)(=O)c1ccc(N)c(SSc2cc(S(C)(=O)=O)ccc2N)c1	-4.3%	3.55µM*	6.7%	4.3%	-82.4*	/
CC(Oc1cccc(Cl)c1)C(=O)Nc1nc(-c2ccccn2)cs1 (stereo unspecified)	-16.2%	-4.6%	44.7µM*	?	-71.9*	/
O=C(Nc1ccc2nc(-c3cccnc3)[nH]c2c1)c1ccco1	-25.3%	1.9%	-3.4%	-13.8%	-67.0*	-7.4%
Cc1ccc(CN2CCN(Cc3ccccc3)CC2)cc1	0.0%	5.6%	-1.7%	-25.5%	22.2	0.9%
CCOC(=O)C1=C(C)NC(SC)=NC1c1ccc(OC)cc1 (stereo unspecified)	?	-6.6%	-15.6%	-13.3%	-12.7	5.0%
NC(=O)CCn1c(C(=O)c2cc(Cl)c(N)c(Cl)c2)c2ccccc2[n+]1[O-]	4.2%	0.4%	7.5%	0.0%	-38.9	7.8%
CC(OC(=O)COc1ccccc1)C(=O)NC1CCCC1 (stereo unspecified)	22.4µM*	-7.0%	0.0%	-15.2%	1.1	/
O=C(c1ccc(Cl)c(S(=O)(=O)N2CCCC2)c1)N1CCN(c2ccccc2)CC1	-7.4%	-5.3%	-13.9%	0.0%	?	3.8%
CCc1cc2c(nc1CC)CCN(CC/C(C)=N/OC[C@@H](O)COCc1ccco1)C2	/	/	/	/	/	1.3%[12.9 µM]
N#C/C(=C\c1cccc(Oc2ccccc2)c1)C(=O)N1CCOCC1	/	-16.0%	20.5%	35.5µM*	-16.8	-6.3%
Fc1ccc(N2CCN(Cc3cccn3-c3nnc(N4CCN(C5CCCCC5)CC4)s3)CC2)cc1	7.1%	5.5%	/	0.0%	18.2	/
